Results published in PubChem BioAssay (NCI).
The panel holds about 83,000 compounds, 20% with a hit somewhere; the sample as a whole holds those more often.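 Interpretation: 100, growth as untreated; towards 0, rising growth inhibition; 0, no net growth; 0 to -100, cell death. Compounds scoring below 10 were considered active.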 Unmarked numbers belong to inactive results. The source made the active and inactive calls.

Columns and labels:
Assay in all cases: NCI-60 one-dose screen, 48 h (100 = growth as untreated, 0 = no growth, -100 = all killed)
Details in all cases: 10 µM unless noted
HCT-15 colon = tested on: HCT-15 colon
HT29 colon = tested on: HT29 colon
SNB-75 CNS = tested on: SNB-75 CNS
SNB-19 CNS = tested on: SNB-19 CNS
U251 CNS = tested on: U251 CNS
PC-3 prostate = tested on: PC-3 prostate
SK-MEL-5 melanoma = tested on: SK-MEL-5 melanoma
UACC-62 melanoma = tested on: UACC-62 melanoma
LOX IMVI melanoma = tested on: LOX IMVI melanoma
SK-MEL-28 melanoma = tested on: SK-MEL-28 melanoma

SMILES | growth (HCT-15 colon) | growth (HT29 colon) | growth (SNB-75 CNS) | growth (SNB-19 CNS) | growth (U251 CNS) | growth (PC-3 prostate) | growth (SK-MEL-5 melanoma) | growth (UACC-62 melanoma) | growth (LOX IMVI melanoma) | growth (SK-MEL-28 melanoma)
C#CCOc1cccc(-c2ncc3cc(NC(=O)CCl)ccc3n2)c1 | -29.6% (active) | -67.6% (active) | 24.4% | 2.89% (active) | -95.7% (active) | 11.7% | -65.2% (active) | -6.06% (active) | -50.4% (active) | 53.9%
CCn1cc(C(=O)N/N=C/c2ccc(Br)cc2)c(=O)c2cc(F)c(N3CCNC(C)C3)c(F)c21 (stereo not given) | -18.9% (active) | -31.7% (active) | 85.6% | 54.5% | 1.38% (active) | 68.3% | 82.4% | 101% | -78.2% (active) | 91.2%
Nc1nc(C(=O)N/N=C/c2ccc(N3CCOCC3)cc2)nn1-c1ccc(S(N)(=O)=O)cc1 | 108% | 106% | 83% | 102% | 98.3% | 101% | 102% | 102% | 97.4% | 117%
CNC(=O)c1c(NC(=O)c2ccc(C(C)(C)C)cc2)sc2c(CN(C)C)c(O)ccc12 | -77.3% (active) | 0.0225% (active) | 94.9% | 0.882% (active) | -29.9% (active) | -23.3% (active) | -29.5% (active) | -85.9% (active) | -88.5% (active) | -89.1% (active)
CC1(C)CC[C@]2(C(=O)O)CC[C@]3(C)C(=CC[C@@H]4[C@@]5(C)C[C@@H](Cc6cn([C@@H]7O[C@H](CO)[C@@H](O)[C@H](O)[C@H]7O)nn6)[C@H](O)C(C)(C)[C@@H]5CC[C@]43C)[C@@H]2C1 | 106% | 99.1% | 92% | 97% | 92% | 93.4% | 100% | 93.2% | 99.4% | 103%
CS(=O)(=O)Cc1cnc(C2OCCO2)s1 | 109% | 91.1% | 91.2% | 112% | 96.5% | 92.2% | 97.8% | 106% | 100% | 105%
COc1ccc(C(c2cc(OC)c(OC)c(OC)c2)N2CCN(Cc3ccccc3)CC2)cc1 (stereo not given) | 47.6% | 28.3% | 92.4% | 70% | 62.8% | 59.3% | 52.6% | 49.4% | 67% | 78.3%
CCOC(=O)c1c(C)nc2c(c1N)CC(=O)N2Cc1cc(OC)c(OC)c(OC)c1 | 28.5% | 8.37% (active) | 53.9% | 66.1% | 38.3% | 52.4% | 23% | 51% | 48.5% | 73.6%
COc1cccc(/C=C2\COc3ccc(O)cc3C2=O)c1 | 40.6% | 37.8% | 82.4% | 65.6% | 45.1% | 76.8% | 96.6% | 63.3% | 18.7% | 108%
O[C@@H](c1cc(C(F)(F)F)nc2c(C(F)(F)F)cccc12)[C@H]1CCCCN1 | 77.5% | 53.8% | 36.6% | 54.8% | 47.7% | 49.4% | 82% | 56.2% | 29.4% | 98.3%
CCCCCCCC/C=C\CCCCCCCCOc1ccc(CC(=O)NCC[N+](C)(C)C)cc1 | 60.4% | 24.5% | 34.6% | 13.4% | 16.9% | 4.88% (active) | 87.3% | 61.3% | 83.2% | 91.7%
COc1cccc(/C=C/C(=O)c2cc3c(N)c(C(=O)Nc4ccccc4C)sc3nc2C)c1 | 8.29% (active) | -5.29% (active) | 12.8% | 11.4% | 7.49% (active) | 45.3% | 52.4% | 33.6% | -65.9% (active) | 70.9%
COc1ccc(-c2ccc(=O)oc2C#Cc2cc(OC)c(OC)c(OC)c2)cc1O | 22.5% | -9.43% (active) | -13.4% (active) | 10.7% | 13.6% | 23.3% | -13.6% (active) | 14.8% | 23.5% | 38.9%
Cc1ccc2[nH]c(-c3ccc(S(C)(=O)=O)cc3)c(/C=N/N=C(N)N)c2c1 | 35.3% | 16.7% | 65.4% | 57.1% | 33.4% | 39.9% | 29.1% | 41.5% | 47.3% | 71.2%
CN1CCN(c2ccc3c(c2)nc(NNC(=O)c2cnccn2)c2cccn23)CC1 | 23.9% | 28.6% | 66.7% | 34.9% | 32.2% | 47.3% | 31.2% | 12.9% | 10.3% | 24.8%
COc1cc2c3c(n(CCCCNCCCn4c5c(c6cc(OC)c(OC)cc6c4=O)C(=O)c4cc6c(cc4-5)OCO6)c(=O)c2cc1OC)-c1cc2c(cc1C3=O)OCO2 | 99.6% | 93.3% | 91% | 102% | 91.6% | 93% | 102% | 96.8% | 95.2% | 109%
CCN1C(=O)N(CC)C2C1NN=c1s/c(=C\c3cc4ccccc4[nH]3)c(=O)n12 (stereo not given) | 12% | 5.58% (active) | 32.1% | 45.1% | 7.49% (active) | 13.2% | -5.91% (active) | 22.2% | 17.4% | 52.2%
CCN1CCN(CC(=O)Nc2nc3ccc(NCc4ccc(Br)cc4)cc3s2)CC1 | -18.8% (active) | 2.33% (active) | 89.4% | 76.3% | 52.9% | 44.6% | 47.6% | -47.1% (active) | -76.4% (active) | -66.6% (active)
COc1ccc2c(c1)c(-c1cc(-c3cn(C)c4ccc(OC)cc34)on1)cn2C | 98.6% | 97.3% | 97.8% | 94.5% | 93.7% | 87.9% | 81.2% | 90.7% | 81.8% | 94.5%
CCNC(=O)Oc1ccc(/C(=C(/C)Cc2ccc(OC)cc2)c2ccc(OCCN3CCCCCC3)cc2)cc1 | 18.7% | 2.15% (active) | 77.4% | 82.7% | 45.1% | 63.8% | 66.2% | 73.2% | -22% (active) | 75.3%
CCN(CC)CCN(CCN(CC)CC)c1ccccc1 | 104% | 102% | 79.1% | 87.3% | 98.2% | 87.4% | 97.7% | 89.4% | 88.7% | 108%
COc1ccc(C2C3=C(COC3=O)N(CCO)c3cc4c(cc32)OCCO4)cc1OC (stereo not given) | 31.3% | 4.76% (active) | -8.37% (active) | 37.4% | 26.4% | 23.8% | 21% | 18.1% | 42.1% | 48.7%
CCCCn1sc(=O)n(Cc2ccc(CNC(=O)OCc3ccc4c(Cl)cc(Cl)c(O)c4n3)cc2)c1=O | 19% | 101% | 81.1% | 52.5% | 41.1% | 58.5% | 59.5% | 47.9% | 46% | 69.2%
CCN(CC)CCCNCc1cc(-c2ccccc2)nc2cc(Cl)ccc12 | 12.1% | -17.3% (active) | 70.8% | 68.9% | 11.5% | 37% | -76.9% (active) | -61.3% (active) | -20.6% (active) | -92.4% (active)
COc1cc(C(=O)c2c(-c3ccccc3)oc3c(OC)cccc23)cc(OC)c1O | 13.5% | 6.79% (active) | 22.2% | 25.8% | 18.8% | 23.5% | 19.7% | 39.3% | 16.1% | 62.7%
O=[N+]([O-])/C(=C\c1ccco1)c1ccccc1Cl | 67.7% | 69.7% | 64.8% | 79.7% | 72.6% | 45.8% | 76.7% | 33.8% | 64.2% | 60.3%
